Measured values reported in the supplement of paper PMC7695840.
Where a name gives a salt, the structure may show the parent alone.

Experiments:
[1] = system: Staphylococcus aureus MW2 delta-mecA (mecA-); experiment: normalized GFP fluorescence (growth of mecA- strain) (fraction of control range); higher = more growth of mecA- strain; details: compound concentration: 150 uM; cefoxitin: subinhibitory; fluorescent label: GFP
Summary of the method: (§1)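 Fluorescence from DsRed (540/590) and GFP (485/520) was recorded after 20 h of static growth at 37 °C and 90% humidity. The wells held a 1:1 mix of pre-induced S. aureus MW2 cells, gene-bearing with DsRed and gene-deleted with GFP, in LB with a daily-set subinhibitory antibiotic dose, dispensed at 5 µL/well onto 150 μM compound (1.5% DMSO) in 1536-well plates, single replicate. Each channel was scaled per plate between single-strain control medians, excluding plates with high untreated ratios and rows with DsRed/GFP >10.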

[2] = system: Staphylococcus aureus MW2 (mecA+); experiment: normalized DsRed fluorescence (growth of mecA+ strain) (fraction of control range); higher = more growth of mecA+ strain; details: compound concentration: 150 uM; cefoxitin: subinhibitory; fluorescent label: DsRed
Summary of the method: as §1

Compound	normalized GFP fluorescence [1]	normalized DsRed fluorescence [2]
C[N+](C)(C)C[C@H](O)CC(=O)[O-] [L-carnitine (Levocarnitine)]	0.171	0.836
Cc1c(OCC(F)(F)F)ccnc1C[S+]([O-])c1nc2ccccc2[nH]1 (centres undefined) [Lansoprazole]	0.122	0.553
C#C[C@]1(O)CC[C@H]2[C@@H]3CCC4=Cc5oncc5C[C@]4(C)[C@H]3CC[C@@]21C	0.414	0.779
Nc1nc(=O)n([C@@H]2CS[C@H](CO)O2)cc1F [Emtricitabine]	0.4	0.622
COc1cc(OC)c(C(=O)CCCN2CCCC2)c(OC)c1 [Buflomedil HCl]	0.4	0.499
CC(Oc1c(Cl)cccc1Cl)C1=NCCN1 (centres undefined)	0.693	0.569
NC(=O)c1ncn([C@@H]2O[C@H](CO)[C@@H](O)[C@H]2O)c1N [AICAR (Acadesine)]	0.547	0.71
